Wee1 stabilizer = human Wee1 degradation inhibition, primary screen; P30291; HeLa Luc-Wee1K328M stability, luciferase luminescence; 100% = proteasome inhibitor MG132 effect; reporter increase, % at 5 µM; 1.2% of 220,000 active; AID 1321;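 active = activation above the mean of all tested compounds plus 3 SD, set per screening run, cut at about 8.8% in these data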;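 note: cells exposed to compound for 20 h before luminescence read; 0% = DMSO alone and 100% = MG132 at 30 µM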
hcDAF-12 act = activators of H. contortus DAF-12 nuclear receptor | HEK293 hcDAF-12 lit1-tk-luc reporter, luminescence; 0% DMSO, 100% Δ7-dafachronic acid | activation, % at 6.8 µM | 1.4% of 370,000 active | AID 652067;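 active = activation above the mean of all tested compounds plus 3 SD, cut at about 5.5% in these data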;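 note: 100% = response to 3 µM Δ7-dafachronic acid high control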
DAX1 inh-1 = blocks DAX1 repression of SF-1 activated StAR promoter. HEK293T StAR-luciferase reporter, SF-1/DAX-1 repression relief. inhibition, % at 6.8 µM. 1.1% of 370,000 active. AID 652010;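 active = inhibition above the mean over all tested compounds plus 3 SD, cut at about 3.6% in these data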;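 note: 0% = DAX-1 cells with DMSO and 100% = cells lacking DAX-1 with DMSO; higher inhibition means more luminescence from relief of DAX-1 repression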
DAX1 inh-2 = NR0B1 (DAX1) inhibition; HEK293 Gal4-DAX1 luciferase reporter, luminescence; inhibition, % at 6.75 µM; 0.99% of 340,000 active; AID 504766;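 active = inhibition above the mean over all tested compounds plus 3 SD, cut at about 4.2% in these data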;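 note: 0% = DAX1-transfected cells with DMSO and 100% = empty-vector control cells with DMSO; inhibition shows as a rise in luminescence from relieved DAX1 repression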
Target sequence (P51843 207-470 limits assumed): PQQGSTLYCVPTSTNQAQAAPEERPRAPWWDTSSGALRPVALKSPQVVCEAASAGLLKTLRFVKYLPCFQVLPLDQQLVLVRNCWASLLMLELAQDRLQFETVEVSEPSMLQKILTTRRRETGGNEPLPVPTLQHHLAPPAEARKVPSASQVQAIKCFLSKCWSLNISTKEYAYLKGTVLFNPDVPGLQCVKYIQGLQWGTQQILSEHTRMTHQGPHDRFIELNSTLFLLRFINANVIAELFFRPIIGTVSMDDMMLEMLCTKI
ssDAF12 agonist = activates DAF-12 receptor from parasite S. stercoralis; HEK293 ssDAF-12/GRIP1 lit1-tk-luc reporter, luminescence; % of 3 µM dafachronic acid response; activation, % at 6.8 µM; 1% of 370,000 active;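 active = activation above the mean over all tested compounds plus 3 SD, cut at about 0.9% in these data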;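 note: 0% = DMSO-only wells and 100% = 3 µM delta7-dafachronic acid wells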
hgDAF12 agonist = agonists of H. glycines DAF-12 nuclear receptor; HEK293 GAL4-hgDAF12 UAS-luciferase reporter, agonist luminescence; normalized to butyrate control; activation, % at 6.8 µM; 1.8% of 370,000 active; AID 687014;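 active = activation above a cutoff set at the mean of all screened compounds plus 3 SD, cut at about 10% in these data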;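 note: 0% = DMSO wells and 100% = sodium butyrate wells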
* = called active by the depositor; . = not tested or not shown. Hits are enriched below; roughly 4.6% of the tested compounds scored in any of these assays.

SMILES	Wee1 stabilizer	hcDAF-12 act	DAX1 inh-1	DAX1 inh-2	ssDAF12 agonist	hgDAF12 agonist
COC(=O)c1ccc(NC(=O)CSc2ccccc2)cc1	1	1	2	7.4*	0	5
CCCCCCC(=O)NC1CCCCN(Cc2ccc(Cl)cc2)C1=O (centres undefined)	.	-2	0	.	-2	4
COc1cccc(C=Nc2ccccc2C#N)c1O	0	4	0	0	2.1*	1
O=S(=O)(CCc1nc2ccccc2s1)c1ccc(Cl)cc1	0	0	1	1	-2	0
COC(=O)c1ccc(NC(=O)COC(=O)C2CC(=O)N(Cc3ccccc3)C2)cc1 (centres undefined)	1	0	0	4.2*	-2	1
Cc1c(C(=O)O)[nH]c2ccc([N+](=O)[O-])cc12	1	6.2*	0	.	-1	2
CCCCN1C(=O)C(O)=C(C(C)=O)C1c1ccccc1[N+](=O)[O-] (centres undefined)	-4	5	0	-1	0.9*	1
CCn1c(COc2ccccc2OC)nnc1SCC#N	10*	-2	0	1	-1	-1
COc1ccc(Cl)cc1C(=O)O/N=C(\N)c1ccc(Cl)cc1	1	6.0*	1	3	-1	1
O=C(COc1ccccc1)NCC(c1ccco1)N1CCN(c2ccccc2)CC1 (centres undefined)	.	0	-2	-2	-1	12*
COc1ccc(/C=C2\SC(=S)N(CCC(=O)Nc3cccc(O)c3)C2=O)cc1	.	0	1	4.8*	-1	2
Cc1cc(NC(=O)Cn2nnc(-c3ccccc3NC(=O)c3ccccc3F)n2)no1	.	-1	0	2	1.4*	2
Cc1ccc(-c2nc3ccccc3o2)cc1NC(=S)NC(=O)c1cccs1	0	1	0	2	0	11*
Cc1ccccc1N=C1NC(=O)CS1	-1	0	0	0	-1	-1
CS(=O)(=O)N1CCC[C@]2(CC[C@@H](CCC#N)O2)C1	.	0	-1	.	-1	-1
COc1ccc2c(c1OC)C(=O)N(c1ccc(C)cc1)C2=O	2	-2	0	0	-1	5
COc1ccc(NC(=O)CCCc2ccccc2)cc1OC	.	0	1	4.2*	0	9
COC(=O)c1ccc(NC(=S)Nc2ccccn2)cc1	2	2	2	3	0	12*
Cc1csc(=O)n1CC(=O)Nc1ccc(C(C)C)cc1	.	2	3	1	-1	9
N/C(=N\NC(=O)c1ccccc1)c1cc2ccccc2oc1=O	1	0	2	0	0	12*
CN(C)S(=O)(=O)c1ccc2c(c1)c(=O)c(C(=O)N1CCOCC1)cn2C	2	2	1	5.9*	-2	3
CC1CCC(NC(=O)C2CCN(c3cnccn3)CC2)CC1 (centres undefined)	2	-1	0	7.1*	-1	0
CCc1ccccc1Nc1ccc(C(=O)O)cc1N	1	2	0	6.6*	-2	7
CCc1cc(=O)oc2cc(OCC(=O)N3CCC(C(=O)O)CC3)ccc12	.	0	-1	4.6*	-1	7
COc1ccc(CN2C[C@]3(C=C(C)Cn4c(=O)n(-c5ccccc5)c(=O)n43)N=C2NC(=O)c2ccccc2)c(OC)c1	.	-2	-1	.	-2	2
SMILES	Wee1 stabilizer	hcDAF-12 act	DAX1 inh-1	DAX1 inh-2	ssDAF12 agonist	hgDAF12 agonist
CCOC(=O)C1(C)CCCN(C(=O)c2cccc3ccccc23)C1 (centres undefined)	.	-2	-1	.	-1	1
CCCCNC(=O)C[C@H]1C[C@@]2(C(=O)OC)C(=C[C@H](C(C)C)O[C@@H]2C2CC2)N(Cc2ccco2)C1=O	.	-3	0	.	-2	-2
Cc1ccc(S(=O)(=O)N2C[C@H]3C(=O)C[C@@H]4C(=O)N(c5ccccc5)C(=O)[C@@H]4[C@@H]3C[C@H]2c2cccs2)cc1	.	1	0	.	-1	1
Cc1cc(C)n(-c2cc(C(C)(C)C)nc3c(-c4ccccc4)cnn23)n1	2	3	3	5.2*	0	11*
COc1ccccc1-c1nnc(SCC(=O)Nc2cccnc2Cl)n1C	.	4	1	0	0.9*	0
OC[C@@H]1CN(Cc2ccccc2)C[C@H](n2ccc3c(N4CCCC4)ncnc32)O1	.	0	1	.	-1	-2
O=C1NC[C@@H](CCCCN2C[C@H](Cc3ccccc3)N(CC3CCCCC3)C(=O)C2=O)N(CC2CCCCC2)C1=O	.	-1	0	.	-1	2
CC(C(=O)Nc1ccc2c(c1)OCO2)N(C)CC(=O)Nc1ccccc1Cl (centres undefined)	.	-1	-1	0	-2	-2
Cc1cc(Cl)ccc1OCCCC(=O)NO	3	-2	-1	0	-1	12*
CCCCC(=O)Nc1cc(C(=O)NCCc2ccccc2)ccc1Cl	1	2	4.4*	1	0	9
O=[N+]([O-])c1ccc(C2=CSC3=NCCN23)cc1	.	0	0	2	-1	-1
O=C(CNS(=O)(=O)c1c(Cl)cccc1Cl)N1CCCCCC1	.	2	1	3	1.0*	7
CCCNC(=O)c1cc(C2CCCCN2C(=O)c2ccc(C(C)C)cc2)on1 (centres undefined)	.	-2	-1	.	-2	-2
O=C(NC1CCCCCCC1)c1cc([N+](=O)[O-])ccc1Cl	.	0	-1	0	-1	2
O=C(Cc1c[nH]c2ccccc12)OCC(=O)c1ccccc1	0	3	0	1	1.2*	3
CCOC(=O)/C(=N\Nc1cc(Cl)ccc1Cl)N1CC(C)OC(C)C1 (centres undefined)	-1	-1	0	0	-2	4
CC(=O)c1cccc(OCc2cc(C(=O)NCCC3=CCCCC3)no2)c1	.	4	1	1	0	10
Cc1ccc(-n2c(CNc3cccc(Cl)c3)n[nH]c2=S)cc1	3	-1	0	0	-2	-5
CCOc1ccc2nc(NC(=O)CSc3ccc(Cl)cc3)sc2c1	4	0	0	0	-1	4
C/C(=N\NC(=O)CCn1nnc2ccccc21)c1ccco1	2	-1	0	4.7*	0	-2
COC(=O)[C@H](C)NC(=O)[C@H](CC(C)C)NC(=O)OC(C)(C)C	.	0	0	.	-1	-3
O=C1N=C(N2CCOCC2)SC1=C1CCCCC1	0	-1	0	6.8*	-1	4
CC(=N/O)/C(C)=N\NC(=O)c1ccccn1	-1	3	2	4	0	13*
CSc1sc(-c2ccnc(=S)[nH]2)c(-c2ccccc2)c1C#N	9.8*	-1	0	.	-1	-1
COc1cccc(/C=N/NC(=S)Nc2cccc(C(=O)O)c2)c1	-1	3	2	-2	1.6*	10

Source: PubChem BioAssay (The Scripps Research Institute Molecular Screening Center)
